Format in all cases: functional
In assay [1] the test system is Plasmodium falciparum. The assay is described as follows: GSK_TCMDC: Inhibition of Plasmodium falciparum 3D7 in whole red blood cells, using parasite LDH activity as an index of growth. Test compounds present at 2uM.
Assay [2] has as its system Plasmodium falciparum. The assay is described as follows: GSK_TCMDC: Inhibition of Plasmodium falciparum Dd2 in whole red blood cells, using parasite LDH activity as an index of growth. Test compounds present at 2uM.
Another assay has as its system HepG2. The assay is described as follows: GSK_TCMDC: Percent inhibition of human HepG2 cell line. Test compounds present at 10uM.

Here are results for 31 compounds from ChEMBL document CHEMBL1157539, “Thousands of chemical starting points for antimalarial lead identification” (Nature, 2010).

As usually defined, the Inhibition is the relative decrease from the control value, in per cent. A higher Inhibition goes with strong suppression.

`CCOC(=O)C(=CNc1ccc(Cc2cnc(N)nc2N)cc1CC)C(=O)OCC`: the results for the Inhibition in the assay on Plasmodium falciparum [1], with Plasmodium falciparum [2] and in the assay on HepG2 were 87%, 7% and 47%, respectively.

With `CCOc1cc2c(cc1S(=O)(=O)c1ccc(COc3ccc(C(F)(F)F)cc3)cc1)CCN(C)CC2.Cl`, the Inhibition in the assay with Plasmodium falciparum [1] is 87%; in the assay on Plasmodium falciparum [2], 14%; in the assay with HepG2, 27%.

Regarding `Nc1oc2c(CN3CCCCCC3)c(O)ccc2c(=O)c1-c1nc2ccccc2s1`, the figures for the Inhibition in the assay on Plasmodium falciparum [1], with Plasmodium falciparum [2] and in the assay with HepG2 were 100%, 99% and 12%, respectively.

Turning to `CCc1ccc(O)c(-c2cc(C(=O)Nc3ccc(OC)c(Cl)c3)[nH]n2)c1`, the Inhibition in the assay with Plasmodium falciparum [1] stood at 93%; in the assay on Plasmodium falciparum [2], 97%; in the assay with HepG2, 15%.

In the case of `O=C(Nc1ccccc1)Nc1cccc(-c2nn3c(OCC4CCCCN4)cccc3c2-c2ccncc2)c1` (stereo not drawn), the Inhibition in the assay with Plasmodium falciparum [1] came to 97%; with Plasmodium falciparum [2], 82%; with HepG2, 9%.

Consider `Cc1cc(NC(=O)Nc2ccc3ccn(C)c3c2)c2ccccc2n1`, for which the Inhibition in the assay on Plasmodium falciparum [1] was determined as 100%; in the assay on Plasmodium falciparum [2] it was 69%; in the assay on HepG2, 11%.

Turning to `CN(C)CCOc1cccc(-c2cnc(N)c(-c3nc4cc(S(C)(=O)=O)ccc4[nH]3)c2)c1.O=C(O)C(F)(F)F`, the figures for the Inhibition with Plasmodium falciparum [1], in the assay with Plasmodium falciparum [2] and in the assay on HepG2 were 100%, 82% and 39%, respectively.

As for `COc1ccccc1Cn1ccnc1SCC(=O)Nc1cc(C(F)(F)F)ccc1Cl`, the Inhibition in the assay on Plasmodium falciparum [1] was 96%; in the assay on Plasmodium falciparum [2] it was 97%; in the assay with HepG2, 12%.

As for `Nc1nc(N)c2c(ccc3[nH]ccc32)n1`, the Inhibition in the assay on Plasmodium falciparum [1] came to 88%; in the assay on Plasmodium falciparum [2], 0%; with HepG2, 58%.

On to `COc1ccc(NC(=O)NC2CCN(c3ccnc4ccccc34)C2)cc1.O=C(O)C(F)(F)F` (stereo not drawn), for which the Inhibition in the assay on Plasmodium falciparum [1] worked out at 94%; in the assay with Plasmodium falciparum [2], 0%; with HepG2, 3%.

On to `O=C(CCNc1ccnc(NCCc2ccc(F)cc2)n1)Nc1ccccc1.O=C(O)C(F)(F)F`, for which the Inhibition amounted to 95% in the assay on Plasmodium falciparum [1], 10% in the assay with Plasmodium falciparum [2] and 9% in the assay on HepG2.

`O=C(Nc1cccc(C(F)(F)F)c1)c1cccc(S(=O)(=O)NC2CCN(CC3CCCCC3)C2)c1.O=C(O)C(F)(F)F` (stereo not drawn): the Inhibition with Plasmodium falciparum [1] was 100%; in the assay on Plasmodium falciparum [2], 45%; with HepG2, 37%.

As for `CC(=O)c1ccc(N2CCN(C(=O)Nc3ccc(Cl)cc3)CC2)cc1`, the Inhibition in the assay with Plasmodium falciparum [1] amounted to 97%; with Plasmodium falciparum [2] it was 0%; with HepG2, 4%.

In the case of `COc1ccc2nccc([C@@H](O)CN3CCC(NC(=O)c4ccc(Cl)c([N+](=O)[O-])c4)CC3)c2c1`, the Inhibition with Plasmodium falciparum [1] turned out to be 88%; in the assay on Plasmodium falciparum [2] it was 43%; in the assay on HepG2, 14%.

As to `CN1C(=C2SC(=Nc3ccc4ncccc4c3)N(Cc3ccccc3)C2=O)Sc2ccc(Cl)cc21`, the Inhibition in the assay on Plasmodium falciparum [1] is 99%; with Plasmodium falciparum [2], 75%; in the assay with HepG2, 4%.

As to `CS(=O)(=O)c1ccc(CCNCc2ccc(-c3cccc(-c4nc5ccccc5[nH]4)c3)cc2)cc1.O=C(O)C(F)(F)F`, the Inhibition came out at 100% in the assay on Plasmodium falciparum [1], 99% with Plasmodium falciparum [2] and 40% with HepG2.

Regarding `CN1CCCC(CN2CCN(Cc3ccc(-c4cccc(-c5nc6cc(F)ccc6[nH]5)c4)cc3)CC2)C1.O=C(O)C(F)(F)F` (stereo not drawn), the figures for the Inhibition in the assay on Plasmodium falciparum [1], with Plasmodium falciparum [2] and in the assay on HepG2 were 100%, 99% and 92%, respectively.

Turning to `CC(C)c1ccc(NC(=O)c2ccc(NCCCN(C)Cc3ccccc3)c([N+](=O)[O-])c2)cc1`, the Inhibition in the assay on Plasmodium falciparum [1] was found to be 100%; with Plasmodium falciparum [2], 35%; with HepG2 it was 21%.

With `O=C(Nc1cccc([N+](=O)[O-])c1)N(Cc1ccc(Cl)c(Cl)c1)C1CCNCC1`, the Inhibition in the assay with Plasmodium falciparum [1] was 99%; with Plasmodium falciparum [2] it was 0%; with HepG2 it was 17%.

For the compound `COc1ccc(C[C@H](N)C(=O)N[C@H]2[C@@H](O)[C@H](n3cnc4c(N(C)C)ncnc43)O[C@@H]2CO)cc1` [PUROMYCIN], the Inhibition in the assay with Plasmodium falciparum [1] is reported as 100%; in the assay with Plasmodium falciparum [2], 100%; in the assay with HepG2, 99%.

As for `COc1ccc(O)c(C(=O)c2cc(C#N)c(=O)n(-c3ccc(Oc4ccccc4)cc3)c2)c1`, the Inhibition in the assay on Plasmodium falciparum [1] is 97%; in the assay with Plasmodium falciparum [2] it was 20%; with HepG2, 22%.

As to `Cc1cc(Nc2cccc(C(F)(F)F)c2)nc2ccc(NC(=O)c3ccc(=O)[nH]c3)cc12`, the values for the Inhibition with Plasmodium falciparum [1], in the assay with Plasmodium falciparum [2] and in the assay on HepG2 were 100%, 60% and 21%, respectively.

Consider `O=C(N[C@@H](Cc1ccccc1)C(=O)NC1CCCCCC1)c1ccc(O)c(-c2ccc(Cl)c(Cl)c2)c1`, for which the Inhibition in the assay on Plasmodium falciparum [1] is reported as 92%; with Plasmodium falciparum [2], 99%; with HepG2, 0%.

For the compound `CN1CCN(CC(=O)Nc2ccc(-c3cccc(-c4nc5cc(F)ccc5[nH]4)c3)cc2)CC1`, the Inhibition in the assay with Plasmodium falciparum [1] was 100%; in the assay on Plasmodium falciparum [2] it was 100%; with HepG2, 18%.

Take `CCCCCOc1ccc(/N=C2\C=C(O)C(=O)c3ccccc32)cc1`: the Inhibition in the assay on Plasmodium falciparum [1] was 99%; in the assay on Plasmodium falciparum [2], 96%; in the assay on HepG2, 10%.

Consider `O=C(NC(c1ccccc1)c1ccccc1)C(c1cc2ccccc2o1)N1CCN(C(c2ccccc2)c2ccccc2)CC1` (stereo not drawn), for which the Inhibition was 95% in the assay on Plasmodium falciparum [1], 78% in the assay with Plasmodium falciparum [2] and 0% in the assay on HepG2.

As for `Cc1cccc(-c2cccc3c(NC(=O)N4CCc5cc6nccc(N7CCN8CCC[C@H]8C7)c6cc54)cccc23)n1.Cl`, the Inhibition stood at 94% in the assay on Plasmodium falciparum [1], 68% in the assay with Plasmodium falciparum [2] and 14% in the assay on HepG2.

Take `Cc1ccccc1CCNC(=O)c1cnc(N2CCN(c3ccncc3)CC2)c(Cl)c1.O=C(O)C(F)(F)F`: the Inhibition worked out at 100% in the assay with Plasmodium falciparum [1], 95% with Plasmodium falciparum [2] and 36% with HepG2.

For the compound `O=C(Nc1ccc(Cl)cn1)c1sc2ccccc2c1O`, the figures for the Inhibition in the assay with Plasmodium falciparum [1], in the assay with Plasmodium falciparum [2] and in the assay with HepG2 were 99%, 18% and 2%, respectively.

Consider `CC(=O)Nc1ccc(CN2CCC(NC(=O)c3ccc(-c4ccc(N(C)C)cc4)s3)CC2)cc1.O=C(O)C(F)(F)F`, for which the Inhibition with Plasmodium falciparum [1] is recorded as 100%; with Plasmodium falciparum [2], 57%; with HepG2 it was 20%.

In the case of `O=[N+]([O-])c1ccccc1/C=N/Nc1ccnc2cc(Cl)ccc12`, the Inhibition came out at 100% in the assay with Plasmodium falciparum [1], 89% with Plasmodium falciparum [2] and 0% with HepG2.
